Assay results as given in PubChem BioAssay (NCI).
Compounds without any hit were thinned out: in the full panel of roughly 83,000, 20% have a hit.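 Note: values are percent growth. 100 is the growth of untreated cells, values between 100 and 0 indicate rising inhibition; between -100 and 0 indicates cell death.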 Unmarked numbers belong to inactive results. Active and inactive are the calls of the source. The calls were made as follows: active = growth percent below 10; inactive = the rest.

Key:
Assay in all cases: NCI-60 one-dose screen, 48 h (100 = growth as untreated, 0 = no growth, -100 = all killed)
Settings in all cases: 10 µM unless noted
DU-145 prostate = system: DU-145 prostate
K-562 leukemia = system: K-562 leukemia
MALME-3M melanoma = system: MALME-3M melanoma
MDA-MB-231 breast = system: MDA-MB-231 breast
RXF 393 renal = system: RXF 393 renal
SF-268 CNS = system: SF-268 CNS
SF-295 CNS = system: SF-295 CNS
SF-539 CNS = system: SF-539 CNS
UACC-257 melanoma = system: UACC-257 melanoma
M14 melanoma = system: M14 melanoma
HCT-15 colon = system: HCT-15 colon
HT29 colon = system: HT29 colon
SNB-75 CNS = system: SNB-75 CNS
SNB-19 CNS = system: SNB-19 CNS
U251 CNS = system: U251 CNS
PC-3 prostate = system: PC-3 prostate
SK-MEL-5 melanoma = system: SK-MEL-5 melanoma
UACC-62 melanoma = system: UACC-62 melanoma
LOX IMVI melanoma = system: LOX IMVI melanoma
SK-MEL-28 melanoma = system: SK-MEL-28 melanoma

Row | SMILES | growth (DU-145 prostate) | growth (K-562 leukemia) | growth (MALME-3M melanoma) | growth (MDA-MB-231 breast) | growth (RXF 393 renal) | growth (SF-268 CNS) | growth (SF-295 CNS) | growth (SF-539 CNS) | growth (UACC-257 melanoma) | growth (M14 melanoma) | growth (HCT-15 colon) | growth (HT29 colon) | growth (SNB-75 CNS) | growth (SNB-19 CNS) | growth (U251 CNS) | growth (PC-3 prostate) | growth (SK-MEL-5 melanoma) | growth (UACC-62 melanoma) | growth (LOX IMVI melanoma) | growth (SK-MEL-28 melanoma)
1 | C#CCOc1ccc(C2=NN(CC3CC3)C3N=C(Cl)c4ncn(CC5CC5)c4N23)cc1OCC#C (stereo unspecified) | 69% | 48.6% | 83.5% | 87.5% | 51.2% | 96.8% | 88% | 90% | 98.8% | 74.3% | 69.5% | 84.3% | 84.6% | 98.7% | 70.5% | 63.7% | 60.9% | 59.7% | 68.4% | 93.6%
2 | COc1cc2c(cc1OCCCN1CCN(CCCOc3cc4c(cc3OC)C(=O)N3C[C@H](F)C[C@H]3C=N4)CC1)N=C[C@@H]1C[C@@H](F)CN1C2=O | -19.9% (active) | 2.13% (active) | -75.7% (active) | 18.8% | -52.1% (active) | 9.5% (active) | 13.8% | -68.4% (active) | 20.8% | -7.96% (active) | 56.6% | 0.625% (active) | -72.3% (active) | 18.1% | 8.39% (active) | 12.7% | -44.7% (active) | -59.7% (active) | 5.06% (active) | -50.8% (active)
3 | O=c1c2c3c(sc2n2cnnc2n1Cc1ccccc1)CCCC3 | 106% | 69.9% | 95.8% | 96.6% | 101% | 107% | 57.1% | 93.5% | 131% | 164% | 93.4% | 100% | 111% | 99% | 102% | 99.7% | 98% | 91.8% | 97.6% | –
4 | CCCOc1ccc(-c2nc(-c3ccc(N)cc3)cs2)cc1 | 133% | 85.3% | 116% | 99% | 99.5% | 133% | 89.3% | 103% | 111% | 111% | 89.9% | 96.7% | 98% | 96.6% | 107% | 94.6% | 100% | 97% | 110% | –
5 | O=C(NNc1ccc(-c2ccccc2)nn1)c1ccc(F)cc1 | 88.9% | 98.5% | 109% | 94.5% | 82.1% | 88.8% | 95.3% | 93.4% | 108% | 99.9% | 89% | 96.1% | 79.9% | 86.5% | 95.2% | 105% | 95.3% | 95.3% | 98.9% | –
6 | CCOC(=O)c1ccc2nc(-c3c(C)nn(-c4ccccc4)c3N3CCOCC3)[nH]c2c1 | 105% | 91.2% | 98.7% | 69.9% | 92.1% | 94.3% | 96.2% | 95.8% | 106% | 89.3% | 103% | 110% | 84.9% | 98.6% | 90.8% | 86.9% | 94.2% | 77.5% | 82% | –
7 | CCCCCCNC(=O)Nc1ncnc2c1ncn2-c1ccccc1 | 108% | 106% | 115% | 92.8% | 106% | 103% | 90.1% | 94% | 105% | 104% | 95.2% | 99.4% | 72.7% | 94.2% | 94.8% | 89.4% | 98.3% | 97.6% | 102% | 104%
8 | C[C@@H](NC(=O)[C@@H](CC(=O)N1CCC(N2CCCCC2)CC1)N1C(=O)[C@@H](N2C(=O)OC[C@@H]2c2ccccc2)[C@H]1/C=C/c1cccc(Cl)c1)c1ccccc1 | 88.1% | -8.32% (active) | -33.7% (active) | 33.2% | 60.5% | 67.9% | 82% | 75.7% | 57.2% | -46.6% (active) | 32.8% | 1.92% (active) | 70.8% | 82.2% | 55.2% | 56.1% | -89% (active) | 89.5% | -43.2% (active) | -29.4% (active)
9 | CCCCNC(=O)NS(=O)(=O)Cc1ccccc1 | 111% | 99.7% | 117% | 127% | 124% | 107% | 116% | 101% | 104% | 106% | 109% | 114% | 95.3% | 114% | 96.4% | 102% | 107% | 104% | 107% | 108%
10 | O=C(NCCO)c1cccnc1 | 109% | 95.2% | 105% | 112% | 112% | 100% | 101% | 101% | 87.7% | 104% | 113% | 91.5% | 92.9% | 101% | 92.7% | 83.4% | 96% | 105% | 95% | 106%
11 | CCOC(=O)n1cc(C2=C(c3ccc(OC)c(OC)c3)COC2=O)c2ccccc21 | -7.55% (active) | 9.56% (active) | 45% | 13.5% | -4.89% (active) | 28.2% | 16.2% | -15% (active) | 91.2% | 54.6% | 7.9% (active) | 1.19% (active) | 13.9% | 32.6% | 23.6% | 12% | -38.9% (active) | 32.9% | 39.1% | 63.8%
12 | C#C[C@]1(O)CC[C@H]2[C@@H]3CC=C4c5nc(Nc6ccccn6)sc5CC[C@]4(C)[C@H]3CC[C@@]21C | 17.2% | 2.53% (active) | 10.9% | -23.1% (active) | -66% (active) | -24% (active) | -72.2% (active) | -64.7% (active) | -54.7% (active) | -35.9% (active) | 1.7% (active) | 16.9% | -42.4% (active) | 11% | -26.2% (active) | -28.6% (active) | -82.2% (active) | -28.4% (active) | -68% (active) | -68.2% (active)
13 | C=C(C)[C@@H]1CC[C@]2(C)[C@H](C(=O)C=C3[C@@H]4C[C@](C)(C(=O)N5CCN(C)CC5)CC[C@]4(C)CC[C@]32C)[C@@]1(C)CCC#N | -51.6% [100 µM] (active) | -4.62% [100 µM] (active) | -86.5% [100 µM] (active) | -92.4% [100 µM] (active) | -86.4% [100 µM] (active) | -76.2% [100 µM] (active) | -88% [100 µM] (active) | -92% [100 µM] (active) | -77.1% [100 µM] (active) | -62.6% [100 µM] (active) | -88.2% [100 µM] (active) | -53.2% [100 µM] (active) | -92.2% [100 µM] (active) | -95.8% [100 µM] (active) | -76.7% [100 µM] (active) | -65.9% [100 µM] (active) | -94.6% [100 µM] (active) | -88.9% [100 µM] (active) | -93.6% [100 µM] (active) | -90.1% [100 µM] (active)
14 | Nc1ccc2c(c1)Cc1cc(NC(=O)C(F)(F)F)ccc1-2 | 99.2% | 108% | 108% | 71.2% | 113% | 96.1% | 99.8% | 97.6% | 104% | 109% | 96.4% | 90.8% | 98.6% | 101% | 96.2% | 99.5% | 98.4% | 93.7% | 102% | 102%
15 | CC1=CC[C@@H]2C(C)(C)[C@@H](O)CC[C@@]2(C)[C@@H]1COc1ccc2ccc(=O)oc2c1 | 68.9% | 36% | 72.3% | 78.7% | 65% | 66.1% | 46.5% | 85.6% | 102% | 76.9% | 29.4% | 70.5% | 62.1% | 81.2% | 67.9% | 30.6% | 28.7% | 22.9% | 52.2% | 91.4%
